Bioassay records (PubChem)
This is a sample that favours compounds with a hit; in the whole collection about 19% have one here.
SW480 rerep = induces DNA re-replication in SW480 colon adenocarcinoma cells; AID 624297; SW480 DNA re-replication, Hoechst DNA content imaging, 48 h; Potency, µM (top dose mostly 46.1 µM), without a hit: at the highest dose re-replication activation, usual class: activators; 1.8% of 340,000 active; further: potency means the concentration at half of the fitted maximal effect; % of control where 0% means no effect; nearly all actives have a fitted effect of over 55% in size
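Image-based read-out: total Hoechst fluorescence of nuclei (405 nm excitation, 500-530 nm emission), with hits raising the fraction of high-intensity nuclei. SW480 colon cells incubated 48 hr with compounds at 37 C.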
DT40 TDP1 CPT = DT40-hTDP1 cell growth loss with CPT; AID 686979; Potency, µM (top dose mostly 46.2 µM), inactives show at the top dose activity change, negative = growth inhibition, actives largely listed as inhibitors; chicken DT40 Tdp1-/-;hTDP1 cells + 20 nM CPT, ATP luminescence, 48 h; 12% of 420,000 active; further: potency means the concentration at half of the fitted maximal effect; on the % scale 0 is the no-effect control and ±100 the full control effect; nearly all actives have a fitted effect of over 55% in size
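Chicken DT40 Tdp1-/- cells stably complemented with human TDP1 were seeded at 400 cells/well in medium containing 20 nM camptothecin, exposed to pin-transferred compounds, and grown at 37 °C for at least 48 hr. Viability was read as ATP luminescence.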
MCF10A rereplic = DNA re-replication induction in MCF 10a cells; MCF 10A DNA re-replication, Hoechst nuclear intensity, 48 h; 2.9% of 350,000 active; Potency, µM (highest dose often 46.1 µM), for the others: at the highest dose activity, positive = re-replication, usual class: activators; further: potency means the concentration at half of the fitted maximal effect; % of control where 0% means no effect; nearly all actives have a fitted effect of over 50% in size
DT40 TDP1 no CPT = qHTS for Inhibitors of human tyrosyl-DNA phosphodiesterase 1 (TDP1): qHTS in cells in absence of CPT. DT40 Tdp1-/- hTDP1 cells, no CPT, ATP luminescence, 48 h. Potency, µM (series often up to 46.2 µM), without a hit: top-dose activity change, negative = growth inhibition, usual class: inhibitors. 15% of 420,000 active. AID 686978, 2013; further: potency means the concentration at half of the fitted maximal effect; on the % scale 0 is the no-effect control and ±100 the full control effect; nearly all actives have a fitted effect of over 55% in size
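DT40 Tdp1-/-;hTDP1 cells, no CPT (DMSO vehicle only), 400 cells/well; compounds pin-transferred; ≥48 hr, 37 °C; CellTiter-Glo 30 min RT dark, luminescence read.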
IL1B secr inh = blocks inflammasome-driven IL-1 beta release | activity change, % at 57.5 µM | AID 743279 | 4.7% of 360,000 active | THP-1 LPS/ATP IL-1B secretion, AlphaLISA, 16 h; stronger effect = lower value; in the data active means activity change below about -50%; inconclusive means mostly about -30% to -49%; further: on the % scale 0 is the no-effect control and ±100 the full control effect
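Secreted IL-1B measured by AlphaLISA bead assay after 16 h compound exposure of THP-1 cells; compounds (final up to 57.5 uM) added 1 h before LPS (250 ng/mL) and ATP (1.25 mM) stimulation; lower signal means less secretion.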
BCR signal inh = chronic active BCR signaling inhibition; AID 493014; 0.05% of 340,000 active; Potency, µM (titrated, usually from 46.1 µM), for the others: at the top dose activity change, negative = inhibition, most hits filed as inhibitors; ABC-DLBCL IkBa-CBG/CBR reporter, luminescence ratio, 4 h; active means well fitted inhibition curve with a large enough effect in the signal ratio, with a control signal flat, not every such curve was filed as active; inconclusive means small, poorly fitted or top-dose-only effect, or effect the other way, or a change in a side signal; the % refers to the signal ratio;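 further: potency means the concentration at half of the fitted maximal effect; plate controls were basal doxycycline-induced cells for no effect and cells given 10 µM MG132 for full effect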
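Doxycycline induced both beetle luciferases in TMD8 lymphoma cells; IKK-driven degradation limits the IkappaBalpha-fused green signal, while red luminescence normalises for cell number and nonspecific effects. Compounds tested up to 46 uM, 4 hrs.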
An asterisk follows results filed as active; ? = inconclusive; · = no result given; [ ] = remark or other dose. Unless noted, the call rests on the fitted dose curve; in most records, active means well fitted curve in the direction sought with a large enough effect; inconclusive means small, poorly fitted or top-dose-only effect, or another doubt; inactive means no such curve, though single readings can be large; an effect the other way counts as inactive or inconclusive.

SMILES | SW480 rerep | DT40 TDP1 CPT | MCF10A rereplic | DT40 TDP1 no CPT | IL1B secr inh | BCR signal inh
O=Cc1c(Cl)nc2ccccn2c1=O | ? | 18µM* | 26µM* | 16µM* | -99* | ?
COc1cc(/C=C2/C(=O)ON=C2c2ccccc2)ccc1O | ? | 23µM* | ? | 18µM* | -105* | ?
CCN(CC)CCCNC(=O)c1ccc2c(c1)sc1nc(-c3ccc(C)cc3)cn12 | · | 2.3µM* | · | 2.3µM* | · | ·
CCCNC(=O)c1cc(C2CCCCN2S(=O)(=O)c2ccc(F)cc2F)on1 (configuration not stated) | · | 0% | · | -27% | 67 | ·
CN(C)c1ccc(/C=C(\Cl)c2nc3ccccc3s2)cc1 | ? | 16µM* | 7.3µM* | 21µM* | -7 | ?
CC1CN(C(=O)c2ccc(-c3cccc(C(F)(F)F)c3)o2)CC(C)O1 (configuration not stated) | 3% | ? | 14% | 13µM* | -56* | 7%
COc1ccccc1/C=N/NC(=O)c1cccc2ccccc12 | ? | 23µM* | -3% | ? | -11 | -19%
Cc1nc2ccc(NC(=O)c3ccco3)cc2nc1C | 3% | -5% | 9% | -12% | 1 | ?
CN1OC[C@@H]2CN[C@H](c3ccc(-c4cccc(F)c4)cc3)C[C@@H]21 | · | ? | · | ? | -24 | ·
COc1ncc2nc(-c3ccc(F)cc3)c(=O)n(Cc3cccs3)c2n1 | · | -2% | · | 4% | · | ·
O=C(NNC1=Nc2ccccc2SC1)c1ccc(F)cc1 | -6% | ? | 2% | 23µM* | 26 | ?
O=C(CSc1ncnc2c1cnn2-c1ccc(F)cc1)NCC1CCCO1 (configuration not stated) | ? | ? | 5% | ? | -17 | 10%
Cc1ccc(C)c(NC(=O)C(=O)NCCc2csc(-c3ccc(C(F)(F)F)cc3)n2)c1 | · | -50% | · | ? | · | ·
O=C(CN1C(=O)/C(=C2\SC(=S)N(C3CCS(=O)(=O)C3)C2=O)c2ccccc21)Nc1ccccc1 (configuration not stated) | -10% | ? | -4% | 13µM* | 4 | -2%
O=C(Cc1ccc(NC(=O)C2CCCN(C(=O)CCc3ccccc3)C2)cc1)Nc1cccc(C(=O)N2CCCCC2)c1 (configuration not stated) | 6% | ? | 1% | ? | 11 | ·
Cc1ccccc1NC(=O)COc1ccccc1C(=O)Nc1ccccc1 | · | -6% | · | -30% | · | ·
CCOC(=O)N1CCN(S(=O)(=O)c2ccc(C(=O)Nc3sc4c(c3C#N)CCC4)cc2)CC1 | -1% | 0% | 4% | -28% | 6 | 0%
COc1ccc(S(=O)(=O)N2CCOCC2)cc1NC(=O)COc1ccc(C)cc1 | 9% | ? | -3% | ? | -51* | ?
COC(=O)c1ccc2nc(-c3cccc(Cl)c3)c(Cc3ccsc3)n2c1 | · | ? | · | 16µM* | 2 | ·
CN(C)c1ccc(C(=C2C=CC(=[N+](C)C)C=C2)c2ccc(N(C)C)cc2)cc1 | ? | 0.23µM* | 3% | 0.52µM* | · | ·
CCc1cccc(C)c1NC(=O)CN(C)Cc1ccccc1F | 0% | 15µM* | 17% | 16µM* | 0 | -1%
CN(Cc1ccccc1F)C(=O)COc1ccc(C(=O)c2ccccc2)cc1 | 5% | 23µM* | 21% | 21µM* | ? | -1%
Cc1ccc(CNC(=O)Cn2ccc3cc(S(=O)(=O)N4CCCC4)ccc32)o1 | -4% | 7% | 9% | 5% | 13 | -1%
COc1cc(N2C(=O)C=CC2=O)c(OC)cc1Cl | ? | 1.8µM* | 5.8µM* | 1.3µM* | ? | ?
Cc1sc2ccccc2[n+]1CC(=O)c1ccccc1 | 21% | ? | -3% | 18µM* | ? | -2%
SMILES | SW480 rerep | DT40 TDP1 CPT | MCF10A rereplic | DT40 TDP1 no CPT | IL1B secr inh | BCR signal inh
COc1ccc(C2=NOC(C(=O)NCc3ccc(F)cc3)C2)cc1 (configuration not stated) | 4% | 2.3µM* | ? | 2.3µM* | 16 | ?
CCOC(=O)[C@]12CCC=C1N(Cc1cccc3ccccc13)C(=O)[C@H](CC(=O)NCC1CCCCC1)C2 | · | 23µM* | · | 21µM* | 0 | ·
O=C1NC(=S)S/C1=C\c1cc(Cl)ccc1Cl | -10% | 21µM* | ? | ? | -16 | ·
CSc1ccc(/C=N/NC(=O)c2cc(O)cc(O)c2)cc1 | -3% | -7% | 10% | 3% | -2 | ?
Cc1ccc(NC(=O)NCc2cccn2Cc2ccccc2)cc1F | · | -10% | · | -8% | · | ·
CCOc1cc(C)ccc1OCc1nnc(SCC(=O)c2cccc([N+](=O)[O-])c2)n1C | ? | -30% | -17% | -15% | -51* | -4%
COC(=O)c1ccccc1C(=O)N1CCC(CCC(=O)NC2CC2)CC1 | -2% | -2% | 0% | 13% | -6 | 5%
CCOC(=O)c1c(C)nc2c3ccccc3ccn12 | -2% | ? | ? | -20% | 1 | 7%
O=S1(=O)C=C[C@@H](CO)N1Cc1ccc(Br)cc1 | · | -13% | · | -12% | 31 | ·
O=C(Nc1cc(C2CC2)nn1-c1ccccc1)c1ccc(F)cc1 | 0% | 3% | -5% | -18% | 4 | 0%
CCOc1ccc(N/C(C)=C\C(=O)c2ccc3c(c2)OCCO3)cc1 | -2% | 17% | ? | -1% | -11 | 3%
O=C(O)c1cc([N+](=O)[O-])cc2c1C=Cc1ccccc1O2 | 0% | ? | 8% | -34% | 18 | 3%
CC(=O)c1ccc(NC(=O)Cn2ncc3c(C)n(Cc4ccc(F)cc4)c(C)c3c2=O)cc1 | · | 1% | · | -17% | · | ·
COC(=O)c1ccsc1NC(=O)CCS(=O)(=O)c1ccc(Cl)cc1 | ? | ? | 5% | 18µM* | -27 | ?
COc1ccc(-c2cc3nc(C)c(CCC(=O)NCc4ccccc4Cl)c(C)n3n2)c(OC)c1 | · | 18µM* | · | 13µM* | · | ·
COC(=O)c1ccc(C23CC4(C2)[C@H](CN(Cc2ccc(-c5ccccc5)cc2)[C@@H]4c2ccccc2)C3c2ccc(C(F)(F)F)cc2)cc1 (some centres not stated) | -12%[9.22 µM] | ? | -1% | ? | 0 | -7%
